An excerpt weighted towards active compounds, which were near 2.1% of everything screened.
Abeta rescue – qHTS for compounds that reverse cellular toxicity of Amyloid beta (A-beta) peptide in yeast: Primary Screen; AID 1347071, 2019; Potency, µM (highest dose often 46.1 µM), actives largely listed as activators; yeast expressing A-beta42, growth rescue, OD600, 48 h; response scale: 0% DMSO, 100% iron-clioquinol control; 410,000 compounds, 0.063% hits; note: nearly all actives have a fitted effect of over 55% in size
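Yeast growth medium received pinned compounds, then yeast cells expressing toxic A-beta were added; plates incubated at 30 C for 48 hr. Growth read as absorbance at 600 nm, normalized to DMSO and equimolar FeCl3 plus clioquinol controls.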
aSyn yeast inh – qHTS of alpha-syn Inhibitors | Potency, µM (doses to about 46.1 µM), inactives show top-dose growth rescue (activation), most hits filed as activators | 370,000 compounds, 0.14% hits | Yeast expressing alpha-synuclein, growth rescue, BacTiter-Glo, 24 h | AID 652106, 2013; note: % of control where 0% means no effect; nearly all actives have a fitted effect of over 65% in size
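Readout is rescue of growth in alpha-synuclein-expressing yeast, so inhibitors of toxicity appear as activators. Growth after 24 hr at 30 deg C in galactose medium is quantified by luminescence.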
FUS yeast rescue – qHTS for Suppressors of FUS Proteinopathy: Primary screen using FUS-linked yeast assay. S. cerevisiae FUS-expressing, growth rescue, OD600, 24 h. Potency, µM (titrated, usually from 76.6 µM), most hits filed as activators. 390,000 compounds, 0.24% hits. AID 1347120, 2019;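 note: plate controls were DMSO vehicle for no effect and reference control for full effect; nearly all actives have a fitted effect of over 55% in size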
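S. cerevisiae expressing FUS from galactose induction served as the toxicity model. Growth after 24hr at 30C, read as absorbance at 600 nm, indicates suppression of toxicity; compounds dosed at several concentrations.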
TDP43 rescue – qHTS of TDP-43 Inhibitors; 410,000 compounds, 1.8% hits; Potency, µM (series often up to 46.1 µM), for inactives: at the top dose growth rescue (activation), most hits filed as activators; TDP-43 expressing yeast growth rescue, BacTiter-Glo, 24 h; note: % of control where 0% means no effect; nearly all actives have a fitted effect of over 50% in size
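Galactose-induced TDP-43 yeast, OD600=0.02, compound pinned; 24 hr, 30 deg C; BacTiter-Glo luminescence for growth. Inhibitors of TDP-43 toxicity read as activators.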
The depositor's hits bear a star; i = inactive; ? = inconclusive; · = no result shown; [ ] = another dose, or the depositor's remark. Calls come from the whole dose curve; as a rule, active = well fitted curve in the direction sought with a large enough effect; inconclusive = small, poorly fitted or top-dose-only effect, or another doubt; inactive = no such curve, though single readings can be large; an effect the other way counts as inactive or inconclusive. Potency is the fitted concentration of half-maximal effect.

SMILES	Abeta rescue	aSyn yeast inh	FUS yeast rescue	TDP43 rescue
CCCCOc1ccc(-c2nnc(-c3ccncc3)o2)cc1	i	-6%	i	20µM*
Cc1cc(C)n2nc(-c3cnn(C)c3C(F)(F)F)cc2n1	i	3%	i	13µM*
CCOc1ccccc1C(=O)Nc1ccc(C(=O)NCC2COc3ccccc3O2)cc1 (stereo not given)	·	·	i	·
CN(Cc1ccccc1)c1nc(-c2cccc([N+](=O)[O-])c2)nc2ccccc12	i	-11%	i	14µM*
COc1ccc(-c2cc(-c3nnc(SCC(=O)NC4CCCCC4)n3N)[nH]n2)cc1	·	·	i	·
CN(C)c1nc(-c2ccccn2)nnc1-c1ccccc1	i	?	i	26%
CCCCN(C)c1c2c(nc3ncnn13)CCCC2	·	·	i	·
Cc1ccc(N2CCN(C(=O)c3ccc4c(Cl)c5c(nc4c3)CCCC5)CC2)c(C)c1	i	·	i	22%
O=C(c1ccco1)N1CCN(c2ncnc3scc(-c4ccc(F)cc4)c23)CC1	i	12%	i	18µM*
CN(C)c1ccc(/C=C2\C=Cc3ccccc32)cc1[N+](=O)[O-]	·	5%	·	·
COc1cccc2sc(N3CCN(C(=O)C4COc5ccccc5O4)CC3)nc12 (stereo not given)	i	20%	i	?
Oc1ccccc1C1C=C(c2ccc3c(c2)OCO3)NC(c2cccc(Cl)c2)N1 (stereo not given)	·	4.5µM*	·	·
O=C(COc1ccccc1Br)NCc1ccco1	i	1%	i	-10%
COCc1cc(OC)nc(-c2csc(C)n2)n1	16µM*	4%	i	24%
Cc1cc2ccccc2n1CCNC(=O)c1cccc(Cl)c1	i	·	i	14µM*
Clc1ccc(C(c2ccccc2)c2c[nH]c3ccccc23)s1 (stereo not given)	i	-36%	i	20µM*
COc1ccc(N(CCN2C(=O)c3ccccc3C2=O)C(=O)c2cccc([N+](=O)[O-])c2)cc1	i	14%	i	11µM*
Cc1oc(-c2ccc3c(c2)OCCO3)cc1C(=O)O	i	-50%	·	-48%
O=C(c1ccco1)N1CCN(C(=O)c2ccc(-c3ccc(Cl)cc3)o2)CC1	i	-1%	i	22µM*
CN(C(=O)COc1cc(=O)n(C)c2ccccc12)c1ccc(Cl)cc1	i	1%	i	-2%
O=C(NN=C/C=C/c1ccco1)c1cc(-c2ccc(Cl)cc2)n[nH]1	·	·	i	·
Cc1ccc(C(=O)NCC(=O)OCc2csc(-c3ccccc3)n2)cc1	i	-4%	i	15%
Cc1csc(N/N=C/c2c(F)cccc2Cl)n1	i	-18%	i	28µM*
C[C@H](CO)N1C[C@H](C)[C@@H](CN(C)C(=O)Nc2ccc3c(c2)OCO3)Oc2ccc(NC(=O)Cc3ccccc3)cc2C1=O	i	8%	i	1%
Cc1cccc(C2NC(=O)c3ccccc3O2)c1 (stereo not given)	i	7%	i	14µM*
SMILES	Abeta rescue	aSyn yeast inh	FUS yeast rescue	TDP43 rescue
Cc1nn(C)c(C)c1/C=C/C(=O)c1ccc(Cl)cc1Cl	i	10%	i	25µM*
O=C(NCc1ccccc1)C1Cc2c(-c3ccc4c(c3)OCO4)ccnc2O1 (stereo not given)	i	3%	i	35µM*
COc1ccc(-c2nc3c4ccccc4ccn3c2Cc2ccc(C)cc2)cc1OC	i	22%	i	10µM*
Cc1ccc(-c2ccc(=O)n(CC(=O)Nc3cccc(C#N)c3)n2)cc1	i	·	i	2%
COc1ccccc1NC(=O)OC1CC2CC1[C@H]1CCCCN1[C@H]2C (stereo not given in full)	·	·	i	·
COc1cccc(Nc2nc(N)c([N+](=O)[O-])c(NCc3ccccc3)n2)c1	i	2%	i	25µM*
O=C(c1ccc2ccccc2n1)N1CCN(S(=O)(=O)c2ccc(Cl)cc2)CC1	i	13%	i	25µM*
O=C(c1ccccc1)c1ccc2ccccc2c1	i	-13%	i	-15%
O=[N+]([O-])c1ccc(Nc2ccc(F)cc2)nc1	i	-17%	i	22%
CCOC(=O)C1CCN(C(=O)c2sc3nc(-c4ccccc4)cn3c2C)CC1	i	-2%	·	?
CC(=O)Nc1ccc(-c2nnc(SCc3ccccc3)n2C)cc1	·	5%	·	·
CC1(C)Cc2ccccc2-c2nc3ccccc3c(=O)n21	i	2%	i	13µM*
COc1ccc(S(=O)(=O)NC(=O)C2(C)CCN2C(=O)C(C)(C)c2ccccc2)cc1 (stereo not given)	i	7%	i	14µM*
CCOc1ccc(NC(=O)COC(=O)c2ccccc2OCC(=O)N(C)C)cc1	·	-3%	·	·
C[C@@H]1/C=C/CC(=O)N2[C@H](CC(=O)N[C@@H]1c1ccccc1)C[C@@H](C)[C@H]2c1ccccc1	·	·	i	·
Cc1noc(C)c1CSc1nc2ccccc2[nH]1	i	-7%	i	-3%
S=C(NCC1CCCO1)c1ccc(Br)cc1 (stereo not given)	i	-8%	i	11µM*
O=C(OCc1ccccc1Cl)c1cc([N+](=O)[O-])ccc1N1CCOCC1	i	19%	i	20µM*
CNc1nc(-c2ccccc2)c(-c2ccccc2)s1	·	-1%	·	·
COC(=O)c1ccc(CNC(=O)COC(=O)CCC(=O)c2ccc(F)cc2)cc1	i	-2%	·	2%
O=C(COc1ccccc1)Nc1nnc(-c2ccc3c(c2)CCCC3)o1	?	10µM*	i	11µM*
CCOC(=O)c1cc(S(=O)(=O)N2CCN(c3cccc(C)c3C)CC2)[nH]n1	?	·	?	35µM*
Cc1cc(C)n(-c2cc(C(C)(C)C)nc3c(-c4ccccc4)cnn23)n1	i	-6%	i	14µM*
CCCOc1ccc(CNC(=O)c2ccc(C)c(-n3c(C)nc4cccnc43)c2)cc1	i	·	i	9%
Cc1nc2c(C(=O)NCCc3ccc(Cl)cc3)cnn2c(C)c1Cc1ccc(F)cc1	i	·	32µM*	20µM*
SMILES	Abeta rescue	aSyn yeast inh	FUS yeast rescue	TDP43 rescue
c1ccc(Cn2c(SC3CCCCC3)nnc2-c2cccnc2)cc1	·	·	i	·
COC(=O)[C@]12C[C@H](CC(=O)NCc3cccs3)C(=O)N(Cc3ccco3)C1=C[C@H](COCc1ccccc1)O[C@@H]2C	·	·	i	·
CCN(c1ccccc1)C(CNS(=O)(=O)c1ccccc1)c1ccccc1 (stereo not given)	i	·	i	18µM*
CCC(C)NC(=O)c1ccc2c(c1)N=C(C)c1cc(C)ccc1S2 (stereo not given)	i	·	?	-9%
Nn1c(SCC(=O)Nc2cccc3ccccc23)nnc1-c1cc(-c2ccccc2)n[nH]1	·	·	i	·
O=C(NC1CCCCN(Cc2cccc(Cl)c2)C1=O)c1ccccc1 (stereo not given)	·	·	i	·
CCOC(=O)c1sc2cccc(F)c2c1S(=O)(=O)Nc1ccccc1F	i	·	i	18µM*
Cc1cccc(Cn2cc(COC(=O)NCCc3ccccc3)nn2)c1	·	·	i	·
